Test results reported in PMC5540273 (PLoS ONE, 2017).

What was measured:
Conditions in all cases: concentration: 1 μM, replicates: in singlicate; n = 1
PAK4 = system: PAK4
PAK6 = system: PAK6
PAK7 = system: PAK7
PCTK1 = system: T1, PCTK1
T1 construct: gene CDK16

PCTK2 = system: T2, PCTK2
T2 construct: gene CDK17

PCTK3 = system: T3, PCTK3
T3 construct: gene CDK18

PDGFRA = system: PDGFRA
PDGFRB = system: PDGFRB
PDPK1 = system: PDPK1
PFTAIRE2 = system: PFTAIRE2
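Also: KINOMEscan kinase panel screen.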

Row | SMILES | %Inh (PAK4) | %Inh (PAK6) | %Inh (PAK7) | %Inh (PCTK1) | %Inh (PCTK2) | %Inh (PCTK3) | %Inh (PDGFRA) | %Inh (PDGFRB) | %Inh (PDPK1) | %Inh (PFTAIRE2)
1 | Cc1nnc(-c2ccc(C)c(-c3ccc(C(=O)Nc4ccc(NS(C)(=O)=O)cc4)cc3)c2)o1 [GW702865] | 0% | 0% | 6% | 0% | 7% | 12% | 9% | 36% | 0% | 3%
2 | Cc1ccc(C(=O)NCC(N)=O)cc1-n1c(C)cc(OCc2ccc(F)cc2F)c(Br)c1=O | 13% | 12% | 5% | 0% | 2% | 22% | 0% | 9% | 15% | 10%
3 | N#Cc1c(N2CCOCC2)sc(-c2ccn[nH]2)c1-c1ccc(Cl)cc1 | 15% | 29% | 0% | 0% | 0% | 7% | 3% | 12% | 0% | 0%
4 | NS(=O)(=O)CCc1cccc(Nc2nccc(-c3c(-c4cccc(NC(=O)c5c(F)cccc5F)c4)nn4ccccc34)n2)c1 [GSK336735] | 0% | 16% | 4% | 10% | 0% | 23% | 90.1% | 100% | 1% | 25%
